From PubChem BioAssay AID540335 (Broad Institute, 2011) come the findings set out here.

About 270 (21%) of roughly 1,300 compounds were called active.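 Rule for the calls: active = dose-dependent rise or fall in viability, either side of zero, with half-maximal concentration at or below a set limit; inconclusive = flat curve at 30 to 70% viability loss, or poor fit; inactive = flat within 30% either way, or potency beyond limit.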 Only a sample is shown. Potency and affinity values are given separately.

The experiment can be described thus: A375 melanoma cell viability reduction, dose response, counter-screen for MITF modulator project, cherry-pick samples, set 2 (AID 540335).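 Note: A375 human melanoma cells which do not depend on MITF; 0% = median of neutral control wells and 100% = double that signal.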 Particulars: CellTiter-Glo ATP luminescence, 24 h; series mostly up to 35 µM; activity change, negative = decreased viability: at the top concentration. A general note: A counterscreen serves to expose hits that act by an unwanted route or on another target.
On to `CS(=O)(=O)c1ccc(C(=O)OCC(=O)NCc2cccs2)cc1[N+](=O)[O-]`, for which the “activity change, negative = decreased viability” value is 17.8% (inactive).

Consider `Cn1cccc1C(=O)NC(=O)COC(=O)c1ccc(S(C)(=O)=O)c([N+](=O)[O-])c1`, for which the “activity change, negative = decreased viability” value is 11.1% (inactive).

For `O=C(CCl)N1N=C(c2ccco2)CC1c1cccs1` (stereo unspecified), the “activity change, negative = decreased viability” value was -31.6% (inactive).

For the compound `CC(C)C(=O)N1CCN(c2ccc(NC(=O)c3ccc([N+](=O)[O-])o3)cc2Cl)CC1`, the “activity change, negative = decreased viability” value is 29.3% (inactive).

As to `CCCCC[n+]1ccn(C2=C([O-])c3ccccc3C(=O)/C2=N\S(=O)(=O)c2ccccc2)c1`, the “activity change, negative = decreased viability” value was -11% (inactive).

Regarding `O=C(Nc1ccc2c(c1)OCCO2)c1coc2ccccc2c1=O`, the “activity change, negative = decreased viability” value was -0.104% (inactive).

For the compound `COc1cc(CN2CCC(C(=O)NCCC(C)C)CC2)ccc1OCc1ccccc1`, the “activity change, negative = decreased viability” value is 5.82% (inactive).

With `COc1cc(CN2CCC(C(N)=O)CC2)ccc1OCc1ccccc1`, the “activity change, negative = decreased viability” value was 0.046% (inactive).

As to `CCN1CCc2c(sc(NC(=O)c3ccc(S(=O)(=O)N4CCCC4)cc3)c2C(=O)NC)C1`, the “activity change, negative = decreased viability” value is -9.91% (inactive).

Regarding `Cc1ccc(NC(=O)c2cc(N3C(=O)C=CC3=O)ccc2N2CCOCC2)cc1`, the “activity change, negative = decreased viability” value is -16.9% (inactive).

Turning to `O=C(Nc1ccc(S(=O)(=O)NC2=NCCCCC2)cc1)c1ccc([N+](=O)[O-])s1`, the “activity change, negative = decreased viability” value is -24.7% (inactive).

As to `Cc1ccc2sc(N(CCCN(C)C)C(=O)c3ccc(S(=O)(=O)N(C)C4CCCCC4)cc3)nc2c1C`, the “activity change, negative = decreased viability” value was -39.9% (inactive).

On to `Cc1ccc2nc(NC(=O)CCCC(=O)O)sc2c1`, for which the “activity change, negative = decreased viability” value is 12% (inactive).

On to `COc1ccc(S(=O)(=O)N2CCCCC2)cc1NC(=O)c1ccc([N+](=O)[O-])o1`, for which the “activity change, negative = decreased viability” value is -19.1% (inactive).

As for `Cn1c(SCC(=O)N/N=C/c2ccc([N+](=O)[O-])s2)nnc1-c1ccccc1`, the “activity change, negative = decreased viability” value is -30.7% (inactive).

Regarding `CC(=O)OCCCNc1cc(Sc2ccc(Cl)cc2)c2nonc2c1[N+](=O)[O-]`, the “activity change, negative = decreased viability” value is -14.9% (inactive).

With `O=C1Nc2cc(C(=O)NCCN3CCCCCC3)ccc2S/C1=C\c1ccccc1`, the “activity change, negative = decreased viability” value is -25.8% (inactive).

Take `CCN1CCCC1CNC(=O)c1ccc2c(c1)NC(=O)/C(=C\c1ccc(C)cc1)S2` (stereo unspecified): the “activity change, negative = decreased viability” value is -95.9% (inactive).

As for `COc1cccc(/C=C2/Sc3ccc(C(=O)NCCN4CCCC4)cc3NC2=O)c1`, the “activity change, negative = decreased viability” value is -4.96% (inactive).

For the compound `CCN1CCCC1CNC(=O)c1ccc2c(c1)NC(=O)/C(=C\c1ccc(OC)c(OC)c1)S2` (stereo unspecified), the “activity change, negative = decreased viability” value is 0.004% (inactive).

In the case of `COC(=O)[C@@H]1C[C@]2(OC(=O)c3ccccc3)C=CC(=O)C[C@@H]2N1C(=O)OCc1ccccc1`, the “activity change, negative = decreased viability” value is 5.93% (inactive).

Turning to `COc1ccccc1NS(=O)(=O)c1cccc(C(=O)N/N=C/c2ccc([N+](=O)[O-])o2)c1`, the “activity change, negative = decreased viability” value was -30.3% (inactive).

Consider `Cc1ccccc1OCC(=O)N/N=C/c1ccc([N+](=O)[O-])o1`, for which the “activity change, negative = decreased viability” value is -16.2% (inactive).

Turning to `O=C(COc1ccccc1)N/N=C/c1ccc([N+](=O)[O-])o1`, the “activity change, negative = decreased viability” value was -8.29% (inactive).

Take `C=Cc1ncc(OC)c2c1[nH]c1ccccc12`: the “activity change, negative = decreased viability” value was 14.5% (inactive).

For the compound `O=[N+]([O-])c1cccc2c(N3CCCC3)ccnc12`, the “activity change, negative = decreased viability” value is -26.5% (inactive).

For the compound `CCN1CCN(c2ccc(NC(=O)c3ccc([N+](=O)[O-])o3)cc2Cl)CC1`, the “activity change, negative = decreased viability” value was -0.148% (inactive).

As to `O=C(C[n+]1cccc2ccccc21)c1ccc([N+](=O)[O-])cc1`, the “activity change, negative = decreased viability” value is -6.09% (inactive).

Regarding `Cc1cc(C)n(-c2ccc(C(=O)Nc3ccc(C)c(S(=O)(=O)N4CCOCC4)c3)cc2)n1`, the “activity change, negative = decreased viability” value is -12.6% (inactive).

For the compound `CS(=O)(=O)c1nc(-c2ccc(F)cc2)cc(C(F)(F)F)n1`, the “activity change, negative = decreased viability” value was 38.8% (inactive).

`CCn1c(/C=C/N(C)c2ccccc2)[n+](CC)c2ccc(Cl)cc21`: the “activity change, negative = decreased viability” value was -36.6% (inactive).

As for `CCOC(=O)c1ccc2c(c1)n(CC)c(/C=C/N(C)c1ccccc1)[n+]2CC`, the “activity change, negative = decreased viability” value is -19.5% (inactive).

`Oc1cc(NCCN2CCOCC2)cc2cccnc12`: the “activity change, negative = decreased viability” value was -26.1% (inactive).

Take `O=C(N/N=C\c1cc(Br)ccc1O)c1ccc(S(=O)(=O)N2CCCCC2)cc1`: the “activity change, negative = decreased viability” value was -15.3% (inactive).

Take `O=C(N/N=C/c1cc(Cl)ccc1O)c1ccncc1`: the “activity change, negative = decreased viability” value is -31% (inactive).

For `O=C1c2cc(F)ccc2-n2c1nc1ccccc1c2=O`, the “activity change, negative = decreased viability” value is -37.3% (inactive).

Turning to `CCOC(=O)CSC1=NC(=O)/C(=C\c2ccc(Cl)cc2)S1`, the “activity change, negative = decreased viability” value is -2.2% (inactive).

As to `O=C(N/N=C/c1ccc(F)cc1)c1c(O)c2ccccc2[nH]c1=O`, the “activity change, negative = decreased viability” value is -19.2% (inactive).

Regarding `O=C1/C(=C/c2ccccc2[N+](=O)[O-])COc2ccccc21`, the “activity change, negative = decreased viability” value is 116% (inactive).

For `Cc1ccc(-c2cn(-c3ccc(SC(F)F)cc3)c3[n+]2CCC3)cc1`, the “activity change, negative = decreased viability” value is -14.1% (inactive).

As to `O=c1c(Cl)c2oc3ccccc3nc-2c2ccccc12`, the “activity change, negative = decreased viability” value was -8.83% (inactive).

Turning to `COc1cccc(-c2nnc3n2N=C(C(C)(C)C)CS3)c1`, the “activity change, negative = decreased viability” value is -24.4% (inactive).

For the compound `O=C(CCl)Nc1ccc(-c2ccccc2)cc1`, the “activity change, negative = decreased viability” value is -39.9% (inactive).

For `COc1ccc(S(=O)(=O)N(C(C)=O)c2ccc(OC(C)=O)c3ccccc23)cc1[N+](=O)[O-]`, the “activity change, negative = decreased viability” value was -31.6% (inactive).

As to `CS(=O)(=O)c1ccc2nc(NC(=O)c3ccccc3)sc2c1`, the “activity change, negative = decreased viability” value was -10.8% (inactive).

For `CC1=C/C(=N\NC(=S)Nc2cccnc2)CC(C)(C)C1`, the “activity change, negative = decreased viability” value is -15.5% (inactive).

Turning to `O=C(CCl)Nc1cccc(-c2cnc3ccccc3n2)c1`, the “activity change, negative = decreased viability” value is -29.9% (inactive).

In the case of `Nc1nc2ccccc2n1/N=C/c1ccc([N+](=O)[O-])s1`, the “activity change, negative = decreased viability” value is -21% (inactive).

Regarding `CC1CN(C(=O)CCC(=O)NCCCN2CCC(Cc3ccccc3)CC2)c2cc(Cl)ccc2O1` (stereo unspecified), the “activity change, negative = decreased viability” value is -37.2% (inactive).

`Clc1ccc(-c2c[n+](Cc3cccc(Cl)c3)c3n2CCC3)cc1`: the “activity change, negative = decreased viability” value is 3.73% (inactive).

Turning to `COc1ccc(C(=O)NCCSc2ccccc2C)cc1`, the “activity change, negative = decreased viability” value is -8.17% (inactive).
